Measurements from PubChem BioAssay.

Target: Torsin-1A-interacting protein 2 (Homo sapiens) (UniProt Q8NFQ8)
Experiment: LULL1 binders on small-molecule microarray, primary screen, cell lysate, human LULL1 lysate, 635/667 nm fluorescence (AID 1092);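 note: probe is lysate of COS7 cells overexpressing human LULL1; score merges per-feature 667 nm fluorescence with signal-to-noise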
Conditions: hLULL1 lysate binding, 635 nm fluorescence, higher = more signal

Chain of Torsin-1A-interacting protein 2 (Homo sapiens) (Q8NFQ8 whole entry, looked up): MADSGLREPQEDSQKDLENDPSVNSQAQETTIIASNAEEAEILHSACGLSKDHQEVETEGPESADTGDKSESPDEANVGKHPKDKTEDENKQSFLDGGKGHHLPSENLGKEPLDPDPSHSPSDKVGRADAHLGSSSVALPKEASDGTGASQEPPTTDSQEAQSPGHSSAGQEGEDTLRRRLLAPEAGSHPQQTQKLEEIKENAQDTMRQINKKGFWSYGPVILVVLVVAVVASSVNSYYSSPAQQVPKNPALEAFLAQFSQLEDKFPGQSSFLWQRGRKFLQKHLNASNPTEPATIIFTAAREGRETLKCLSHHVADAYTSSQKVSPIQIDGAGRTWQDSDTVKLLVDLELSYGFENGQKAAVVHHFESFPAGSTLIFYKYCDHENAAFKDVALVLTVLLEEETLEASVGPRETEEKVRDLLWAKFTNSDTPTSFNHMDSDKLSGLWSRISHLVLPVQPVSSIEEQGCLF

Row | Compound | composite z-score
1 | CCOC(=O)C1=C[C@@H](C(C)(C)C)N(S(=O)(=O)c2ccc(C)cc2)[C@H]1c1cccc2ccccc12 | 2.36
2 | C=CC[C@@]1(C(=O)NCCCOC)N=C(c2ccc(OCCCO)cc2)O[C@@H]1c1ccccc1 | 3.37
3 | [N-]=[N+]=Nc1ccccc1C[C@]1(C(=O)NCCN2CCOCC2)COC(c2ccc(OCCCO)cc2)=N1 | 3.03
4 | Cc1ccc(F)cc1S(=O)(=O)N[C@@H]1CCN(Cc2ccc(Br)cc2)C1 | -1.04
5 | OCCCC1=CC(c2ccc(CN3CCCC3)cc2)N(Cc2cc3c(cc2Br)OCO3)CC1 (stereo not given) | -0.692
6 | COC(=O)C1=CC(CCCO)=CC(c2ccc(CN3CCCC3)cc2)N(Cc2cccc(OC(F)(F)F)c2)C=C1C(=O)OC (stereo not given) | 3.31
7 | CC(CO)N1C(=O)[C@@H]2[C@H]3C(=O)OCC=C[C@H]3OC23C=CCN(Cn2nnc4ccccc42)C(=O)[C@@H]13 (stereo not given in full) | -0.444
8 | CC(C)NC(=O)[C@@]1(c2ccc([N+](=O)[O-])cc2)CC(=O)N(C2CCCCC2)[C@@H]1c1ccc(CO)cc1 | 2.85
9 | O=C1CS(=O)(=O)C(c2cccc([N+](=O)[O-])c2)N1c1ccccc1 (stereo not given) | 1.85
10 | NC(=O)NCC#Cc1ccc2c(c1)[C@]1(C(=O)N2)[C@H](c2ccccc2OCCO)N2[C@H](c3ccccc3)[C@H](c3ccccc3)OC(=O)[C@H]2[C@@H]1C(=O)NC[C@H](O)c1ccccc1 | 1.06
11 | CCCC[C@@H](O)C1=C(COc2ccccc2)C[C@H]2C(=O)N(Cc3ccccc3)C(=O)[C@H]2[C@H]1CO | 0.492
12 | COC(=O)[C@@]1(Cc2ccc(F)cc2)[C@H]2c3cc(C(=O)N(C)C)n(Cc4ccc(OC(F)(F)F)cc4)c3C[C@H]2CN1C(=O)c1ccccc1 | 0.841
13 | COCCOC(=O)N1C(=O)[C@@]2(c3cc(C#CC4=CCCCC4)ccc31)[C@H](c1ccccc1OCCO)N1[C@H](c3ccccc3)[C@H](c3ccccc3)OC(=O)[C@H]1[C@@H]2C(=O)N1CCN(c2ncccn2)CC1 | 0.456
14 | O=C1OCCC=C[C@H]2OC34C=CCN(c5ccc6ccccc6c5)C(=O)[C@H]3N(CCCO)C(=O)[C@@H]4C12 (stereo not given in full) | -0.939
15 | CCCC=C(CCC)[C@@H](NS(=O)(=O)CC12CCC(CC1=O)C2(C)C)c1ccc(C(=O)OC)cc1 (stereo not given in full) | 3.78
16 | CC(C)[Si](C#C[Si](C(C)C)(C(C)C)C(C)C)(O[C@H](c1ccccc1)c1cn(Cc2ccccc2)nn1)C(C)C | 0.754
17 | C[N+](C)(C)CCCC[C@@H]1NC(=O)[C@@H]2C[C@H](C(=O)NCCCCCCN)[C@H](c3cccc(OCCO)c3)N2C1=O | 2.44
18 | COC(=O)[C@@H]1N=C(c2ccc(OCCCO)cc2)O[C@@H]1C | -0.0276
19 | Cc1ccc(N2C(=O)c3ccccc3[C@@H](C(=O)NCCCN(C)C)[C@@H]2c2ccc(CO)cc2)nc1 | -0.732
20 | C#CCN(Cc1ccccc1Br)[C@H](/C=C/c1ccccc1)[C@@H](O)Cc1ccccc1 | 0.98
21 | COCCOC(=O)N1C(=O)[C@@]2(c3cc(C#CC4=CCCCC4)ccc31)[C@H](c1ccccc1OCCO)N1[C@H](c3ccccc3)[C@H](c3ccccc3)OC(=O)[C@H]1[C@@H]2C(=O)NC[C@H](O)c1ccccc1 | 2.54
22 | NCCCCCCNC(=O)[C@@H]1C[C@@H]2C(=O)N[C@@H](CCCCN)C(=O)N2[C@@H]1c1ccc(O)cc1 | 2.47
23 | C=CC[C@]1(C(=O)N2CCOCC2)COC(c2ccc(OCCCO)cc2)=N1 | 4.02
24 | COc1ccc(C(=O)Nc2ccc(CN3C(=O)[C@]4(O[C@H](CC(=O)N5Cc6ccccc6C[C@H]5CO)[C@@H]([Si](C)(C)c5ccc(OC)cc5)[C@@H]4C)c4ccccc43)cc2)cc1 | 1.77
25 | CCCNC(=O)[C@@H]1c2ccccc2C(=O)N(Cc2ccc(OC(F)(F)F)cc2)[C@H]1c1ccc(CO)cc1 | 2.12
